Only some compounds are listed: those with a hit (about 4.2% of all), similar ones and a draw of the others.
esBAF inh = Bmi1 luciferase reporter increase in mESCs, primary screen, esBAF inhibitor project, mouse ES cells, Bmi1 luciferase knock-in, single point. 350,000 compounds, 2% hits. reporter increase, % at 12.5 µM. 24 h; 100% = twice the neutral-well signal; in the data active = activation above about 40%; inconclusive = no clear call, values can overlap the other calls;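 note: a rise in the Bmi1 reporter signal indicates esBAF inhibition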
AHR act = AHR activators, primary screen, cell-based, luminescence, luciferase reporter, human; Aryl hydrocarbon receptor (Homo sapiens), P35869; activation, % at 5 µM; 320,000 compounds, 2.5% hits; AHR-responsive luciferase reporter cells; in the data active = activation above about 47%
Target sequence (P35869 whole entry, looked up): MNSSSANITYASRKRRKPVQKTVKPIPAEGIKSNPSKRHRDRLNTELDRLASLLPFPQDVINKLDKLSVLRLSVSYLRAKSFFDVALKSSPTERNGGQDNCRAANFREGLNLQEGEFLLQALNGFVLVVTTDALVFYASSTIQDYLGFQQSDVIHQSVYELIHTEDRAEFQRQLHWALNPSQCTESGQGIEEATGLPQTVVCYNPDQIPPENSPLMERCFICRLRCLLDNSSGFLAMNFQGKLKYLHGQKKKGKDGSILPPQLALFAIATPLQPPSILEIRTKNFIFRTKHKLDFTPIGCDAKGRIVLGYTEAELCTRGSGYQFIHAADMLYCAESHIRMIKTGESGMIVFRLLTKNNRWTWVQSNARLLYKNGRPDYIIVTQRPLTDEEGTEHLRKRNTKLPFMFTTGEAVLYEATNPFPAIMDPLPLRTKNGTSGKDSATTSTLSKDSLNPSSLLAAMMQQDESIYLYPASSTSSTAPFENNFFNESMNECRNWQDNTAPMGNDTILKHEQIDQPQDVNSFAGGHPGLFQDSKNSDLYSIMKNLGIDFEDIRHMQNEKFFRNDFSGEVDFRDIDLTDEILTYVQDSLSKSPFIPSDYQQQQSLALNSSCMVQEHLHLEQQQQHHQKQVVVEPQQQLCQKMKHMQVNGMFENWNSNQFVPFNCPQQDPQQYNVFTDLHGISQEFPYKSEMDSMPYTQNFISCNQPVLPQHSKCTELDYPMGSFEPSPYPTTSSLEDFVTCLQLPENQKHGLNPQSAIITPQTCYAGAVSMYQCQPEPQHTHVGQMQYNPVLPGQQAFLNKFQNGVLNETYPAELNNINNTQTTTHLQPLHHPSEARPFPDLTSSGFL
GAA850 FXN act = FXN promoter activators, primary screen, cell-based, luciferase luminescence, HEK293 lucGAA850 | activation, % at 6 µM | HEK293 lucGAA850 FXN promoter luciferase reporter, 24 h; percent of 10 µM SAHA response | AID 540364, 2011 | 360,000 compounds, 0.56% hits;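 active = activation above the average of all compounds screened plus 3 SD, cutoff fixed separately per campaign, cut at about 7.5% in these data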
MITF TRPM1 HTS = activators of MITF-driven TRPM1 promoter reporter, primary screen, cell-based, SK-MEL-5, luciferase, single point; activation, % at 12.5 µM; 300,000 compounds, 0.75% hits; AID 588334, 2011; SK-MEL-5 TRPM1-promoter luciferase, 24 h; % of positive control, neutral wells = 0;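 active = mean activation of at least 80% with every replicate also reaching 80%; inconclusive = mean reaches 80% but some replicate falls short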
Wnt bcat act = Wnt/beta-catenin pathway activators, primary screen, cell-based, plate reader, single point; activation, % at 9.35 µM; Wnt/beta-catenin reporter cell assay, activator; 300,000 compounds, 1.2% hits; AID 743398, 2014; in the data active = activation above about 30%, passing the limit was not always enough; inconclusive = no clear call, values can overlap the other calls
Large screens that a line does not name were inactive.

O=C(NNc1nc2cc3c(cc2s1)OCO3)c1ccccc1	AHR act 61.3
Cc1noc(C)c1NC(=O)Nc1ccc2c(c1)C(=O)N([C@@H](C)CO)C[C@H](C)[C@H](CN(C)C(=O)NC(C)C)O2	none (no result: AHR act, GAA850 FXN act, MITF TRPM1 HTS, Wnt bcat act)
Cc1ccc(N2CN(Cc3ccco3)CNC2=S)cc1	Wnt bcat act 36 (no result: esBAF inh)
CCCc1ccc(NC(=O)C2CCCN(c3cnccn3)C2)cc1 (stereo not given)	AHR act 48
c1ccc(CSc2nnc(NC3=NCCCCC3)s2)cc1	esBAF inh 41 (no result: MITF TRPM1 HTS, Wnt bcat act)
COc1ccc(C(=O)Nc2cc(Cl)ccc2OC(=O)c2ccc(OC)cc2)cc1	esBAF inh 69 (no result: Wnt bcat act)
Cn1cccc1C1C=C(c2ccc(C(C)(C)C)cc2)Nc2ncnn21 (stereo not given)	AHR act 67
O=C(NCC(F)(F)F)[C@@H]1[C@@H](CO)[C@@H]2Cn3c(cccc3=O)[C@@H]2N1C(=O)C1CC1	none (no result: AHR act, GAA850 FXN act, MITF TRPM1 HTS, Wnt bcat act)
CCOC(=O)c1c(C)[nH]c(C(=O)OCC(=O)c2ccccc2)c1C	esBAF inh 44.7, MITF TRPM1 HTS 121.5, Wnt bcat act 49.3
C[C@@H]1CN([C@@H](C)CO)C(=O)c2cccc(NC(=O)c3ccc(-c4nccs4)cc3)c2O[C@H]1CN(C)S(=O)(=O)c1ccccc1	none (no result: AHR act, GAA850 FXN act, MITF TRPM1 HTS, Wnt bcat act)
c1cncc(-c2csc(NCc3ccco3)n2)c1	none (no result: esBAF inh)
CC(C)(C)C(=O)Nc1ccc(C(=O)OC2CCCCC2)cc1	esBAF inh 64, GAA850 FXN act 10, MITF TRPM1 HTS 105 (no result: Wnt bcat act)
Cc1ccc2c(c1)COc1c3ccc(C(=O)N4CCOCC4)cc3nn1-2	esBAF inh 57, MITF TRPM1 HTS inconclusive, Wnt bcat act 43
O=C(Nc1cccc(/C=C/c2ccccn2)c1)c1ccc(-n2cncn2)c([N+](=O)[O-])c1	esBAF inh 44
CCCN(C)C[C@H]1Oc2ncc(-c3cccnc3)cc2C(=O)N([C@H](C)CO)C[C@H]1C	none (no result: AHR act, GAA850 FXN act, MITF TRPM1 HTS, Wnt bcat act)
O=C(C[C@@H]1CC[C@H]2[C@@H](COC[C@@H](O)CN2Cc2cccc(F)c2)O1)NCCc1ccncc1	none (no result: AHR act, GAA850 FXN act, MITF TRPM1 HTS, Wnt bcat act)
O=C(Cc1nc2ccccc2s1)c1ccc(O)cc1O	none (no result: esBAF inh, GAA850 FXN act, MITF TRPM1 HTS, Wnt bcat act)
CCOC(=O)N1CCN(c2ccc(C(=O)c3ccccc3)cc2F)CC1	esBAF inh 55.7 (no result: Wnt bcat act)
CS(=O)(=O)c1ccc2nc(NC(=O)c3ccccc3)sc2c1	none (no result: MITF TRPM1 HTS)
Cc1cccc(C(=O)NCC(c2ccco2)N(C)C)c1 (stereo not given)	none
CCC(C)Nc1nc(-c2ccc3c(c2)NC(=O)CO3)cs1 (stereo not given)	AHR act 63 (no result: Wnt bcat act)
C[C@@H]1CN([C@@H](C)CO)C(=O)c2cc(NC(=O)CCC(F)(F)F)ccc2O[C@H]1CN(C)Cc1ccc(C(=O)O)cc1	none (no result: AHR act, GAA850 FXN act, MITF TRPM1 HTS, Wnt bcat act)
N#Cc1c(N)c2ccccn2c1C(=O)c1ccc(Br)cc1	AHR act 61
COc1cc(/C=N\Nc2nc3ccccc3o2)cc(OC)c1OC	esBAF inh 51, Wnt bcat act inconclusive
N#CCSc1nc2ccccc2c2nc3ccccc3n12	AHR act 48 (no result: esBAF inh)
C[C@H](CO)N1C[C@H](C)[C@@H](CN(C)Cc2ccc3c(c2)OCO3)OCCCC[C@H](C)Oc2ccc(NC(=O)C3CCCCC3)cc2C1=O	none (no result: AHR act, GAA850 FXN act, MITF TRPM1 HTS, Wnt bcat act)
C[C@@H]1CCCCO[C@H](CN(C)C(=O)Nc2ccc3c(c2)OCO3)[C@H](C)CN([C@H](C)CO)C(=O)c2cc(NC(=O)c3ccccc3)ccc2O1	none (no result: AHR act, GAA850 FXN act, MITF TRPM1 HTS, Wnt bcat act)
Nc1ccc(-n2nc3ccccc3n2)cc1	none (no result: esBAF inh, MITF TRPM1 HTS)
COCCn1c(SCC(=O)Nc2cccc(F)c2)nc2c([nH]c3ccccc32)c1=O	AHR act 65 (no result: esBAF inh)
Cc1sc2ncn(/N=C/c3ccco3)c(=O)c2c1C	esBAF inh 49
C[C@H](NC(=O)[C@H]1[C@H](CO)[C@H]2Cn3c(cccc3=O)[C@@H]1N2C(=O)C1CC1)c1ccccc1	none (no result: AHR act, GAA850 FXN act, MITF TRPM1 HTS, Wnt bcat act)
CNS(=O)(=O)c1cccc(C(=O)Nc2cccc(Cl)c2)c1	esBAF inh 48 (no result: MITF TRPM1 HTS, Wnt bcat act)
N#CCCn1nc(-c2ccccc2)cc1Nc1ccccc1NC(=O)c1cccs1	AHR act 49 (no result: MITF TRPM1 HTS)
O=C(NCCc1cccs1)c1cccs1	esBAF inh 61, MITF TRPM1 HTS inconclusive
Cc1ccc2nc(NNC(=O)c3ccc4c(c3)OCCO4)sc2c1	AHR act 47.6 (no result: MITF TRPM1 HTS)
Fc1ccc(C2=CC(c3ccc(Br)o3)n3ncnc3N2)cc1 (stereo not given)	AHR act 87 (no result: esBAF inh, Wnt bcat act)
COc1cc(/C=C2/C(=N)N3C(SC)=NSC3=NC2=O)ccc1OC(=O)c1ccco1	esBAF inh 46
O=C(Nc1ccccc1)N[C@H]1CC[C@H](CCNS(=O)(=O)c2cccc(F)c2)O[C@H]1CO	none (no result: AHR act, GAA850 FXN act, MITF TRPM1 HTS, Wnt bcat act)
COc1ccccc1CN1CC(C(=O)NCc2c(F)ccc(C)c2F)CCC1=O (stereo not given)	esBAF inh 51
C[C@H](CO)N1C[C@H](C)[C@@H](CN(C)Cc2ccc(C(=O)O)cc2)Oc2ccc(NS(C)(=O)=O)cc2CC1=O	none (no result: AHR act, GAA850 FXN act, MITF TRPM1 HTS, Wnt bcat act)
CCC(=O)Nc1ccc2c(c1)C(=O)N(C)[C@@H]1CC[C@H](CC(=O)O)O[C@@H]1CO2	none (no result: AHR act, GAA850 FXN act, MITF TRPM1 HTS, Wnt bcat act)
O=C(CSc1nc2ccc(Cl)cc2[nH]1)c1c[nH]c2ccccc12	AHR act 77
CO[C@@H]1CN(C)C(=O)c2cc(NC(C)=O)ccc2OC[C@@H](C)N(C(=O)c2ccccc2F)C[C@H]1C	none (no result: AHR act, GAA850 FXN act, MITF TRPM1 HTS, Wnt bcat act)
O=C(C[C@H]1CC[C@H]2[C@@H](COC[C@@H](O)CN2Cc2ccccc2)O1)NCc1ccccc1Cl	none (no result: AHR act, GAA850 FXN act, MITF TRPM1 HTS, Wnt bcat act)
CC(C)(C)c1ccccc1NC(=O)C1=COCCO1	none
C[C@@H]1CN([C@H](C)CO)C(=O)Cc2cc(NS(C)(=O)=O)ccc2O[C@H]1CN(C)C(=O)Nc1cccc2ccccc12	none (no result: AHR act, GAA850 FXN act, MITF TRPM1 HTS, Wnt bcat act)
O=C(/C=C/c1ccccc1)c1ccccc1	none
COCCNC(=O)c1ccc2c3n(nc2c1)-c1ccc(Cl)cc1CO3	esBAF inh 63, MITF TRPM1 HTS 87
COC(=O)C[C@H]1CC[C@H]2[C@@H](COC[C@@H](O)CN2C(=O)Nc2cccc(F)c2)O1	esBAF inh 50 (no result: AHR act, GAA850 FXN act, MITF TRPM1 HTS, Wnt bcat act)
O=C(C[C@H]1CC[C@H](NC(=O)CC2CC2)[C@H](CO)O1)NCc1ccc(Cl)cc1	none (no result: AHR act, GAA850 FXN act, MITF TRPM1 HTS, Wnt bcat act)
CCCc1cn(CC[C@H]2CC[C@@H](NC(=O)Cc3cccnc3)[C@H](CO)O2)nn1	none (no result: AHR act, GAA850 FXN act, MITF TRPM1 HTS, Wnt bcat act)
Nc1c(C(=O)C2CC2)sc2nc3c(cc12)CCC3	MITF TRPM1 HTS 117 (no result: esBAF inh)
O=S(=O)(N[C@H]1CC[C@@H](CCn2cc(-c3ccccc3F)nn2)O[C@H]1CO)c1ccc(Cl)cc1	none (no result: AHR act, GAA850 FXN act, MITF TRPM1 HTS, Wnt bcat act)
O=c1oc2cc(O)ccc2cc1-c1ccccc1	none
C[C@@H]1CN([C@@H](C)CO)C(=O)c2cccc(NS(=O)(=O)c3ccc(F)cc3)c2O[C@H]1CN(C)C	none (no result: AHR act, GAA850 FXN act, MITF TRPM1 HTS, Wnt bcat act)
C[C@H](CO)N1C[C@H](C)[C@H](CN(C)S(=O)(=O)c2cccs2)OCCCC[C@H](C)Oc2ccc(N(C)C)cc2C1=O	none (no result: AHR act, GAA850 FXN act, MITF TRPM1 HTS, Wnt bcat act)
O=C(O)C1CC(c2ccccc2)=Nc2ccccc2S1 (stereo not given)	esBAF inh 52, AHR act 53
COc1ccc(C(CNC(=O)c2oc3c(Cl)cccc3c2C)N2CCCC2)cc1 (stereo not given)	AHR act 50
O=C(Cc1cccs1)Nc1nnc(SCc2ccc(C(F)(F)F)cc2)s1	none (no result: esBAF inh)
